# Most compounds without a hit are left out; they make up all but 12% or so of the library.
# BAZ2B inh – blocks human BAZ2B; AID 504333; AlphaScreen BAZ2B-H3K14Ac peptide displacement; Potency, µM (series often up to 114 µM), without a hit: at the highest dose activity change, negative = inhibition, most hits filed as inhibitors; actives 4.4% (n = 360,000); Q9UIF8; further: on the % scale 0 is the no-effect control and ±100 the full control effect; nearly all actives have a fitted effect of over 60% in size
#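 Inhibition is scored as reduced AlphaScreen emission. The BAZ2B/b-H3(5-23)K14Ac complex (50 nM each) in PBS pH 7.4, 0.01% Tween-20 meets compound (up to 110 uM) for 30 min at RT before bead addition.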
# JMJD2A Tudor inh – JMJD2A Tudor domain (human) inhibition. Potency, µM (doses to about 114 µM), for the others: at the highest dose activity change, negative = inhibition, usual class: inhibitors. actives 4.4% (n = 390,000). AlphaScreen JMJD2A-Tudor / H3K4me3 peptide binding. AID 504339. O75164; further: on the % scale 0 is the no-effect control and ±100 the full control effect; nearly all actives have a fitted effect of over 50% in size
# PLK1 PBD inh – blocks phosphopeptide binding to human PLK1 polo-box domain. P53350. actives 2.8% (n = 360,000). Potency, µM, for the others: max response, negative = inhibition, usual class: inhibitors. Plk1 PBD binding of FITC phosphopeptide, fluorescence polarization; further: series mostly up to about 57 µM; on the % scale 0 is the no-effect control and ±100 the full control effect; nearly all actives have a fitted effect of over 65% in size
# Target sequence (P53350 whole entry, looked up, the tested form may be a part): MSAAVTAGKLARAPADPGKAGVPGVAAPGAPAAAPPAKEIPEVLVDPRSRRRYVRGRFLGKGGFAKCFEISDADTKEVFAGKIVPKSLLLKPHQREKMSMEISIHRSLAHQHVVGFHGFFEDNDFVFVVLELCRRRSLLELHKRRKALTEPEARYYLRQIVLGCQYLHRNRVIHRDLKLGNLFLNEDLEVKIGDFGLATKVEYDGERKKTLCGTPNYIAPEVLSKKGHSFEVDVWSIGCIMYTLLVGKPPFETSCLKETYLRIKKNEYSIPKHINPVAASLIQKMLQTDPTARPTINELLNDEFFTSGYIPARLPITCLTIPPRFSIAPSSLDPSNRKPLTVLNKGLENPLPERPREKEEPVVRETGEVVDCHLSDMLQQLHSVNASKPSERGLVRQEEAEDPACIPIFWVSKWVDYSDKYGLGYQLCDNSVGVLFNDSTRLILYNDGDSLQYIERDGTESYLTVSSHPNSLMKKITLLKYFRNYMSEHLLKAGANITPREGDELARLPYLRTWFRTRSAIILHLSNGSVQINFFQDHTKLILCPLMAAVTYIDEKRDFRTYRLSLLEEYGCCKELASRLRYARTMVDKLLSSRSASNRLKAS
# HP1b binding inh – inhibitors of HP1-beta chromodomain binding to methylated histone tails; P83916; AlphaScreen HP1-beta / biotin-H3K9me3 peptide binding; Potency, µM (series often up to 114 µM), for the others: at the highest dose activity change, negative = inhibition, usual class: inhibitors; actives 0.56% (n = 390,000); further: nearly all actives have a fitted effect of over 70% in size
#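 Compound inhibition of the preformed complex between 50 nM HP1-beta and 50 nM biotinylated H3K9me3 peptide was read by AlphaScreen. Buffer was PBS pH 7.4 with 0.01% Tween-20. Incubations ran 30 min at room temperature, with 10 ug/mL donor/acceptor beads.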
# G9a block – inhibitors of human histone lysine methyltransferase G9a; Q96KQ7; G9a H3K9 monomethylation, AlphaScreen, 2 h; Potency, µM (highest dose often 102 µM), for the others: at the highest dose activity, negative = inhibition, most hits filed as inhibitors; actives 8.8% (n = 350,000); AID 504332; further: on the % scale 0 is the no-effect control and ±100 the full control effect; nearly all actives have a fitted effect of over 75% in size
#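 G9a (20 nM) preincubated 15 min RT with compounds, then 500 nM biotinylated H3K9 peptide and 20 uM SAM added; 2 h RT reaction. Monomethyl-H3K9 product detected by AlphaScreen with anti-H3K9me1 antibody, streptavidin donor and anti-rabbit IgG acceptor beads.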
# Sfp PPTase inh – inhibitors of Bacillus subtilis Sfp phosphopantetheinyl transferase; Q9F4F7; Biochemical Sfp PPTase activity, qHTS; Potency, µM, for inactives: largest response in the series, negative = inhibition, hits mostly inhibitors; actives 3.5% (n = 310,000); AID 1490;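 further: the enzyme is Sfp with the accession as filed and its product quenches rhodamine fluorescence; 0% = enzyme reaction without inhibitor and -100% = no enzyme wells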
#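 With Hepes-Na pH 7.6 buffer containing 10 mM MgCl2, Sfp (15 nM) modified BHQ-2-YbbR (12.5 uM) using rhodamine-CoA (5 uM). Two reads 30 minutes apart at 525/598 nm yielded each well's rate.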
# * = called active by the depositor; ? = inconclusive; / = no result given; ! = a repeat was not active; [ ] = remark or other dose. The call rests on the fitted dose curve; in most records, active means well fitted curve in the direction sought with a large enough effect; inconclusive means small, poorly fitted or top-dose-only effect, or another doubt; inactive means no such curve, though single readings can be large; an effect the other way counts as inactive or inconclusive. Potency means the concentration at half of the fitted maximal effect.
SMILES,BAZ2B inh,JMJD2A Tudor inh,PLK1 PBD inh,HP1b binding inh,G9a block,Sfp PPTase inh
Oc1ccccc1/C=N/n1cnn(Cc2ccccc2Cl)c1=S,-20%,18µM*,4.7µM*,2%,3.5µM*,?
COc1ccc(/C=C2\Oc3cc(OCC(=O)N4CCC(C(=O)O)CC4)ccc3C2=O)c(OC)c1,-31%,-11%,28%,31%,/,-16%
CC1(C)c2cc(O)ccc2OC1N1CCOCC1 (stereo not given),-13%,-11%,-6%,42%,8.9µM*,7%
CCOc1ccc(NCc2cccn2-c2nnc(N3CCC(C(=O)NCc4ccccc4Cl)CC3)s2)cc1,-19%,-24%,/,24%,?,/
COc1ccc(OC)c(/C=C2\Oc3cc(OCC(=O)N4CCC(C(=O)O)CC4)ccc3C2=O)c1,11%,-6%,-3%,31%,26%[12.7 µM],16µM*
COc1cccc(Nc2nc3ccc(C)cc3nc2-n2nc(C)cc2C)c1,355%,195%,/,314%,392%[59 µM],/
Cc1ccc(NC(=O)C(=O)NCCCN2CCCC2=O)cc1,-9%,-7%,-8%,20%,1%,/
Cc1ccc(NC(=O)CN(C)S(=O)(=O)c2cccc3nsnc23)c(C)c1,/,-18%,/,18%,?,/
CCOc1ccc(/C=N/n2c(C3CCCCC3)n[nH]c2=S)cc1,0%,?,?,9%,28µM*,?
COc1ccc(CCNC(=O)c2cc(-c3ccccc3OC)on2)cc1OC,-4%,-27%,0%,11%,?,-10%
CCc1cccc(NS(=O)(=O)c2ccc3c(c2)N(C)CCO3)c1,?,32µM*,24µM*,-9%,?,3%
O=C(NC(=S)N1CCCc2ccccc21)c1ccco1,?,-22%,-28%,19%,45µM*,?
CCOC(=O)c1cccc(NC(=O)CCS(=O)(=O)c2ccc3c(c2)CCN3C(=O)CC)c1,/,25µM*,/,36%,11µM*,/
CCc1ccc2c(c1)C(=O)c1ccccc1C2=O,?,?,-4%,?,?,3%
S=C(c1c[nH]c2ccccc12)N1CCOCC1,-20%,-26%,15µM*,?,11µM*,22µM*
COc1ccc2[nH]c(=O)c(CN(CCc3ccccc3)Cc3nnnn3CC3CCCO3)cc2c1 (stereo not given),-17%,-20%,-15%,13%,8.9µM*,50µM*
OC(CNCCc1ccc(C(F)(F)F)cc1)COc1ccc2ccccc2c1 (stereo not given),-18%,-12%,-4%,29%,-43%[59 µM],18µM*
COC(=O)c1cn(C(=O)c2ccc(C)cc2)c2ccccc12,89%,?,19µM*,78%,255%,?
C[C@@H]1[C@@H](Sc2ccccc2)CC(=O)O[C@@H]1c1ccc(-c2ccccc2)cc1,/,15%,-1%,90%,/,-4%
Cn1c(SCC(=O)NC2CC2)nnc1-c1ccccc1Cl,8%,-11%,27µM*,-1%[57 µM],/,9%
Cc1cccc(N2C(=O)CC(Sc3ncn[nH]3)C2=O)c1 (stereo not given),-25%,?,27µM*,?,7.1µM*,56µM*
O=C(CSc1ncc2c(n1)-c1ccccc1N(Cc1ccccc1)S2(=O)=O)Nc1ccccc1,5%,-10%,/,2%,11%[59 µM],/
CC(C)CN1CCNC(=O)C1CC(=O)NCCCN1CCCc2ccccc21 (stereo not given),79µM*,-34%,-13%,2%,-11%[12.7 µM],1%
Cc1c(C)c2c(OCC(=O)N3CCC[C@H]3C(=O)O)cc3c(c2oc1=O)CCC(C)(C)O3,-5%,-11%,-2%,30%,/,10%
Cc1ccccc1NC(=O)CSc1ccc(-c2ccc(-n3cccn3)cc2)nn1,1%,-15%,1%,3%,18%[59 µM],/
SMILES,BAZ2B inh,JMJD2A Tudor inh,PLK1 PBD inh,HP1b binding inh,G9a block,Sfp PPTase inh
CC(=O)/C=C\C1[C@]2(C)CCCC(C)(C)C2CC[C@@]1(C)O (stereo not given in full),/,/,/,/,/,10%
O=C(CNC(=O)c1cnccn1)Nc1ccc(F)c(F)c1F,-2%,-17%,1%,43%,18%,19%
O=C(/C=C/c1ccc(Cl)cc1Cl)N1CCN(c2ccccc2[N+](=O)[O-])CC1,?,?,-4%,?,40µM*,-20%
CCN(c1ccccc1)S(=O)(=O)c1c(-c2ccc(C)cc2)csc1C(=O)OC,16%,-3%,/,3%,33%[59 µM],/
Cc1ccc(/C=C/C(=O)OCC(=O)N2CC(=O)Nc3ccccc32)o1,?,56µM*,27µM*,-11%,50µM*,-8%
COC(=O)C1=C[C@@H](C(=O)OC)[C@@H]2C3=C(C(=O)C2(C)C)[C@H](C)n2c(=O)n(C)c(=O)n2[C@@H]3C1,/,-4%,/,38%,/,14%
COC(=O)Nc1ccc(=O)n(Cc2c(Cl)cccc2Cl)c1,-24%,-12%,-10%,10%,71µM*,-10%
NS(=O)(=O)c1ccc(CCNCC(=O)NCc2ccccc2Cl)cc1,50µM*,28µM*,-1%,-36%,-6%,-20%
COC(=O)CCC(=O)OC1(C)C(=O)C2=CN(CC(C)C)C(c3ccc(OC)cc3)=CC2=C(Br)C1=O (stereo not given),40µM*,/,/,/,0%[12.7 µM],?
COc1ccc(C(=O)N(Cc2ccc(N(C)C)cc2)Cc2ccco2)cc1Cl,20µM*,35µM*,/,?,?,/
Cc1ccc(N2CCN(S(=O)(=O)c3ccc4c(c3)CC(=O)N4)CC2)cc1,/,-28%[229 µM],/,/,/,/
OC(CNC1CCCC1)COc1ccccc1Br (stereo not given),8%,-14%,-12%,31%,/,-4%
Cc1ccc(-n2ccnc2SCC(=O)c2c(N)n(C3CC3)c(=O)[nH]c2=O)cc1C,-4%,-8%,5%,31%,?,/
COc1cc(C(=O)N/N=C(\C)Cc2ccccc2)cc(OC)c1OC,-8%,8.9µM*,-4%,11%,14%,-6%
CC1(C)CC(=O)C=C(Nc2ccc(F)cc2)C1,-8%,1%,-5%,25%,19%[12.7 µM],-4%
COc1cc2ccccc2cc1C(=O)N1CCCC(C(F)(F)F)C1 (stereo not given),51%,-6%,-11%,?,-1%[12.7 µM],/
CNC(=O)Nc1cc(C)nn1C,-17%,?,19µM*,18%,5%,11%
Cc1noc(C)c1C(=O)Nc1ccc(N(C)C)cc1,-13%,-28%,-4%,20%,?,11%
